Screening results deposited in PubChem BioAssay by National Center for Advancing Translational Sciences (NCATS).
This is a sample that favours compounds with a hit; in the whole collection about 2.4% have one here.
D2 antagonist = antagonists of human D2 dopamine receptor. HEK293 TREx D2 cells, calcium flux, dopamine EC80. inhibition, % at 10 µM. actives 2% (n = 340,000); in the data active = inhibition above about 30%; inactive = below that, where a call was filed
Target sequence (P14416 whole entry, looked up): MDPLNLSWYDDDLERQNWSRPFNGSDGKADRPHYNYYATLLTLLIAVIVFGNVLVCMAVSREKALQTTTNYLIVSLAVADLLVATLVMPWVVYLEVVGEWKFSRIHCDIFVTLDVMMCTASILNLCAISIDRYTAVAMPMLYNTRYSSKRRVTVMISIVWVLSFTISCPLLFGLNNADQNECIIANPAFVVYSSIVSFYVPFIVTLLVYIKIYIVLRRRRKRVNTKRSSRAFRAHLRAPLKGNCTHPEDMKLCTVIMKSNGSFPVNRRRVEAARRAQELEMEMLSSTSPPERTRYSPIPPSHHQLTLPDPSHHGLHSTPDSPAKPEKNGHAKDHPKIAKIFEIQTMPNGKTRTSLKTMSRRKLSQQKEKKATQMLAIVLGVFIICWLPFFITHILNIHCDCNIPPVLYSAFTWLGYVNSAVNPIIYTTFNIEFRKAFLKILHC
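Compounds are added to dye-loaded, induced HEK293 T-REx cells coupled to calcium release via D2; after a 3 min kinetic read an EC80 dopamine stimulus is given and fluorescence is recorded for 3 more min.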
D2 ag-1 = activates the human D2 dopamine receptor; actives 0.53% (n = 340,000); P14416; activation, % at 2 µM; HEK293 T-REx D2 cells, calcium flux agonist mode;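 active = activation over 3 SD above normal in the single-dose calcium agonist read, cut at about 30% in these data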
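Agonism scored from kinetic calcium signal (1 read/sec, 180 s) following compound pin transfer, after a 10 s baseline. Cells: HEK293 Trex line expressing inducible D2 receptor coupled to calcium, dye-loaded after overnight culture at 30 C.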
D2 PAM-1 = potentiates the human D2 dopamine receptor allosterically | DiscoveRx D2 beta-arrestin cells, luminescence, 90 min; 100% = 57 uM dopamine signal | potentiation, % (test concentration not listed) | P14416 | AID 624464 | actives 0.23% (n = 360,000); in the data active = potentiation above about 50%
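PathHunter beta-arrestin assay in DiscoveRx D2 cells. Compounds were added with an EC20 of dopamine (50 nM final) for 90 min at 37 deg C. Luminescence was read 1 h after detection reagent, with 57 uM dopamine as the EC100 control.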
D2 PAM-2 = positive allosteric modulators of human D2 dopamine receptor | actives 0.34% (n = 340,000) | P14416 | potentiation, % at 10 µM | HEK293 T-REx D2, calcium flux, EC20 dopamine potentiation;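 active = potentiation over 3 SD above the plate norm, cut at about 30% in these data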
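Primary screen. Calcium kinetics in induced HEK293 T-REx D2 cells: compound pre-addition 180 s, EC20 dopamine, 180 s more.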
D2 ag-2 = agonists of human D2 dopamine receptor (beta-arrestin); P14416; DiscoveRx PathHunter D2 beta-arrestin, luminescence, 90 min; 100% = 57 uM dopamine signal; activation, % (concentration not given with the values); actives 0.084% (n = 360,000); in the data active = activation above about 40%
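DiscoveRx PathHunter D2 beta-arrestin cells (2,100/well) attached overnight, then compound-stimulated 90 min at 37 C in HBSS/10 mM HEPES/0.1% Tween-20 buffer; beta-galactosidase complementation read by luminescence after 1 h at ambient temperature. Dopamine 57 uM final (EC100) as control.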
Of the large screens only hits and unclear results are named; the others gave an inactive call.

Cc1ccc(C(=O)NNC(=S)NC(=O)c2ccc(Cl)cc2Cl)cc1	D2 ag-1 70.1
COc1ccc(NC(=O)Cc2csc(COc3cccc(C)c3)n2)c(OC)c1	none (no result: D2 antagonist, D2 PAM-1, D2 ag-2)
CCOc1ccccc1NC(=O)NC(CC)c1c(-n2cccc2)sc2c1CCN(C)C2 (stereo not given)	none (no result: D2 antagonist, D2 PAM-1, D2 ag-2)
Cc1cccc(N2CCN(C(=O)CS(=O)(=O)Cc3nc(-c4ccccc4C)oc3C)CC2C)c1 (stereo not given)	none (no result: D2 antagonist, D2 PAM-1, D2 ag-2)
C/C(=N\NC(=O)C1(C)CC1(Br)Br)c1cccc(NC(=O)C2CCC2)c1 (stereo not given)	D2 antagonist 30.2
COc1cccc(-c2nnc3n(Cc4ccc(C)cc4)c(=O)c4ccccc4n23)c1O	none (no result: D2 antagonist, D2 PAM-1, D2 ag-2)
CC(C)(C)NC(=O)CN(Cc1ccc2c(c1)OCO2)C(=O)CCC(=O)Nc1nccs1	none
COc1ccc(CCNC(=O)CCCn2c(=O)c3ccccc3n(Cc3c(C)cc(C)cc3C)c2=O)cc1OC	none (no result: D2 antagonist, D2 PAM-1, D2 ag-2)
c1ccc(-c2csc(=Nc3cccnc3)n2CC2CCCO2)cc1 (stereo not given)	D2 antagonist 30
COc1ccc(Cl)cc1C(=O)N1CCN(c2ccccn2)CC1	none
CCC(=O)N/N=C/c1ccc(OS(=O)(=O)c2ccccc2)cc1	none
Cc1nc(Oc2ccccc2)c2ccsc2n1	D2 PAM-2 30
Cc1ccc(C)c(NC(=O)COC(=O)CC2CC3CCC2C3)c1 (stereo not given)	none (no result: D2 antagonist, D2 ag-1, D2 PAM-2)
C=CCNC(=O)c1cccc(NS(=O)(=O)c2ccc(Cl)cc2)c1	none
CCN1C(=O)c2cccc3c(N)ccc(c23)C1=O	D2 antagonist 61, D2 ag-1 151
CCCN1Cc2cccc(C(=O)Nc3ccc(C(C)=O)cc3)c2C1=O	none (no result: D2 antagonist, D2 PAM-1, D2 ag-2)
Cc1cccc(OCCCCn2nnc3sc4c(c3c2=O)CCC(C)C4)c1 (stereo not given)	none (no result: D2 antagonist, D2 PAM-1, D2 ag-2)
COc1ccccc1N1CCN(CC(=O)c2c[nH]c3ccccc23)CC1	D2 antagonist 63
Cc1ccc(N2C(=O)C3C4C=CC(C4)C3C2=O)cc1 (stereo not given)	D2 PAM-2 51.1
CC1CCCCN1C(=O)C12CCC(C)(/C(=N/O)C1)C2(C)C (stereo not given)	D2 antagonist 35
N/C(=N\OC(=O)c1cccs1)c1ccc(Cl)cc1	D2 PAM-1 inconclusive, D2 ag-2 49.7
Cc1ccc2nc(N(Cc3cccnc3)C(=O)CCOc3ccccc3)sc2c1	none (no result: D2 antagonist, D2 PAM-1, D2 ag-2)
O=C(c1ccc2c(c1)OCO2)C1CCCN(C2CCN(CCc3ccccc3)CC2)C1 (stereo not given)	D2 antagonist 70
CCCn1c(=O)c2sccc2n2c(CCCC(=O)N3CCN(c4ccc(OC)cc4)CC3)nnc12	none (no result: D2 antagonist, D2 ag-1, D2 PAM-1, D2 ag-2)
CSCCC(NS(=O)(=O)c1ccc2[nH]c(=O)c(=O)[nH]c2c1)C(=O)O (stereo not given)	D2 antagonist 36
Cc1ccc2nc(N3C(=O)C(O)=C(C(=O)c4ccco4)C3c3ccc(C)o3)sc2c1 (stereo not given)	D2 antagonist 31
CC1=C(C(=O)Nc2cccc(C(=O)NC(C)C)c2)SCCO1	none
Cc1ccc(OCCOCCn2c(-c3ccc(Cl)cc3)nc3ccccc3c2=O)cc1	none (no result: D2 antagonist, D2 PAM-1, D2 ag-2)
CCOc1nc(-c2ccccc2)ccc1-c1noc(-c2ccc(C)cc2)n1	none (no result: D2 antagonist, D2 PAM-1, D2 ag-2)
C=CCn1c(=NC(=O)c2ccccc2[N+](=O)[O-])sc2cc(S(C)(=O)=O)ccc21	D2 PAM-1 71, D2 ag-2 inconclusive
CC(=O)C1=C(C)OC(N)=C(C#N)C1c1cc2cc(C)c(C)cc2nc1Cl (stereo not given)	D2 antagonist 31
O=c1[nH]c(S)nc2sc3c(c12)CCCC3	none
COc1ccc(-c2csc3nc(-c4ccc(F)cc4)oc(=O)c23)cc1OC	none (no result: D2 antagonist, D2 PAM-1, D2 ag-2)
COc1ccc(CCC(=O)NNC(=O)Nc2cccc(Cl)c2)cc1	none
O=C(Nc1ccccc1C(=O)O)c1cccc(NS(=O)(=O)c2ccc(Br)cc2)c1	D2 PAM-1 81.7 (no result: D2 antagonist, D2 ag-1, D2 PAM-2)
O=C1c2ccccc2-c2onc3ccc(NCCCn4ccnc4)c1c23	D2 ag-1 49, D2 PAM-1 67
O=[N+]([O-])c1ccc(-n2nnnc2-c2ccccc2)c([N+](=O)[O-])c1	D2 PAM-1 86, D2 ag-2 inconclusive
N#CCC(=O)Nc1ccc(C(=O)OCC(=O)NCc2ccc3c(c2)OCO3)cc1	D2 antagonist 44.0
CCOC(=O)C1CCCN(C(=O)c2cc(Cl)ccc2Cl)C1 (stereo not given)	D2 antagonist 31
CN1CCN(C(c2ccccc2)c2ccc(Cl)cc2)CC1 (stereo not given)	none (no result: D2 antagonist, D2 ag-1, D2 PAM-2)
